A549 tox-1: A549 cytotoxicity, counter-screen for Nrf2 inhibitors. A549 ARE-Fluc cells, CellTiter-Fluor viability, 18-24 h. Potency, µM (top dose mostly 46 µM), inactives show at the highest dose activity change, negative = cytotoxicity, usual class: inhibitors. 0.16% of 390,000 active. AID 504648; further: potency means the concentration at half of the fitted maximal effect; on the % scale 0 is the no-effect control and ±100 the full control effect
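A549 ARE_Fluc cells in 5% FBS OPTI-MEM were exposed to compounds in concentration-response for 18-24 h at 37 deg C. Viability was read by CellTiter-Fluor fluorescence (Ex 405/Em 525) after 30 min, before the luciferase read.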
ATXN viability: cell viability loss in ATXN counter-screen; S2 cells (HEK-293 line with an ATXN2-luciferase reporter) viability, CellTiter-Fluor protease fluorescence, 24 h; Potency, µM (series often up to 56.7 µM), actives largely listed as cytotoxic; 0.49% of 400,000 active; further: potency means the concentration at half of the fitted maximal effect; nearly all actives have a fitted effect of over 40% in size
ATXN2 expr inh: ATXN2 expression inhibition; 0.72% of 360,000 active; Potency, µM (doses to about 57 µM), for the others: at the top dose activity change, negative = inhibition, hits mostly inhibitors; HEK-293 ATXN2-luciferase reporter, luminescence, 24 h; AID 1745845; further: potency means the concentration at half of the fitted maximal effect; on the % scale 0 is the no-effect control and ±100 the full control effect; nearly all actives have a fitted effect of over 55% in size
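ATXN2-luciferase reporter cells (luciferase flanked by upstream and downstream ATXN2 gene portions) were treated 24 h at 37 °C with compounds at up to 57 uM. SteadyGlo luminescence gave expression; GF-AFC fluorescence gave viability.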
HepG2 tox-1: counter-screen for TGF-b inhibitors: cytotoxicity in HepG2 cells. AID 588856. HepG2 CAGA-GFP viability, ATP luminescence, 18 h. 0.76% of 410,000 active. Potency, µM (series often up to 46.1 µM), for the others: at the top dose activity change, negative = cytotoxicity, actives largely listed as cytotoxic; further: potency means the concentration at half of the fitted maximal effect
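HepG2 CAGA-GFP cells (1000/well, DMEM with 1% FBS) received compound, then TGF-beta at 500 pg/mL final, and were incubated 18 hours at 37 degrees C. Viability was read by CellTiter-Glo luminescence. Media-only wells were set as complete cell-killing and DMSO as no toxicity.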
Nrf2 inh: Nrf2 pathway inhibition; 2.1% of 360,000 active; A549 ARE-Fluc reporter, luciferase luminescence, 18-24 h; Potency, µM (doses to about 46 µM), inactives show top-dose activity change, negative = inhibition, hits mostly inhibitors; further: potency means the concentration at half of the fitted maximal effect; on the % scale 0 is the no-effect control and ±100 the full control effect; nearly all actives have a fitted effect of over 60% in size
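Concentration-response testing used A549 ARE_Fluc cells at 5000 cells/well. Following an 18-24 h compound incubation, viability was read by fluorescence (Ex 405/Em 525) and luciferase output by luminescence.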
TGFb SMAD3 inh: blocks TGF-b signaling | HepG2 CAGA-GFP TGF-b/SMAD3 reporter, GFP fluorescence, 18 h; TGF-beta stimulated, 500 pg/mL final | Potency, µM (series often up to 46.1 µM), for the others: top-dose activity, negative = inhibition, usual class: inhibitors | 1.2% of 410,000 active | AID 588855; further: potency means the concentration at half of the fitted maximal effect; on the % scale 0 is the no-effect control and ±100 the full control effect; nearly all actives have a fitted effect of over 65% in size
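HEPG2 CAGA-GFP, 1000 cells/well; 2 h settle, 37 C; cpd via pin tool; TGF-b 500 pg/mL final; 18 h, 37 C; GFP imaging ex488/em500-530; %Activity normalised to -TGF-b and +DMSO controls; CRC fit, curve class.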
FLuc enzyme inh: blocks purified firefly luciferase in Nrf2 counterscreen | AID 720522 | 4% of 1,400 active | shares compounds with Nrf2 inh | purified firefly luciferase, luminescence inhibition | Potency, µM (series often up to 57.5 µM), inactives show at the top dose activity change, negative = inhibition, hits mostly inhibitors; further: potency means the concentration at half of the fitted maximal effect; on the % scale 0 is the no-effect control and ±100 the full control effect; nearly all actives have a fitted effect of over 65% in size
Target sequence (P08659 whole entry, looked up): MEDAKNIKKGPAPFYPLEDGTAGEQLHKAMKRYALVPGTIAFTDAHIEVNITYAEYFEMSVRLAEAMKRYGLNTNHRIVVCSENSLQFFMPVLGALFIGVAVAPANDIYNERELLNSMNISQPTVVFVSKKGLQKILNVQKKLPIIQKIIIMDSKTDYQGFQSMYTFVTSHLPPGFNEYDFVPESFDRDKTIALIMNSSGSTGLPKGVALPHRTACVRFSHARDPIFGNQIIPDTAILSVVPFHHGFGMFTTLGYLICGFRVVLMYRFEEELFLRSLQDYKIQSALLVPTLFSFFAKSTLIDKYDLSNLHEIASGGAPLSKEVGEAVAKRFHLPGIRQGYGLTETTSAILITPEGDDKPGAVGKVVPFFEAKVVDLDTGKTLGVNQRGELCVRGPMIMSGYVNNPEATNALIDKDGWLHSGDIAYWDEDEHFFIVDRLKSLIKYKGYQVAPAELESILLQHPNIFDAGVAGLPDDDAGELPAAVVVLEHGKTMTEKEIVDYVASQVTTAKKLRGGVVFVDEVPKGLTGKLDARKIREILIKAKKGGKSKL
A549 tox-2: toxic to A549 ARE-Fluc cells in Nrf2 counterscreen. AID 720523. 2% of 1,400 active. Potency, µM (titrated, usually from 46.1 µM), for inactives: at the highest dose activity change, negative = cytotoxicity, actives largely listed as inhibitors. A549 ARE-Fluc cells, cytotoxicity counterscreen. shares compounds with Nrf2 inh;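 further: potency means the concentration at half of the fitted maximal effect; cells exposed to compounds for 18 to 24 hours; on the % scale 0 is the no-effect control and ±100 the full control effect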
ARE-Fluc inh: reduces Nrf2 ARE reporter signal in A549 cells; 74% of 1,400 active; AID 720524; A549 ARE-firefly luciferase reporter, luminescence; shares compounds with Nrf2 inh; Potency, µM (doses to about 46.1 µM), for inactives: at the top dose activity change, negative = inhibition, hits mostly inhibitors; further: potency means the concentration at half of the fitted maximal effect; on the % scale 0 is the no-effect control and ±100 the full control effect; nearly all actives have a fitted effect of over 65% in size
TGFb confirm: confirmation of TGF-b signaling inhibitors in HepG2 reporter cells. Potency, µM (titrated, usually from 46.1 µM), without a hit: at the highest dose activity, negative = inhibition, usual class: inhibitors. AID 720534. HepG2 CAGA-GFP TGF-b reporter, GFP fluorescence, 18 h; cells stimulated with TGF-beta, 500 pg/mL. 63% of 1,600 active. shares compounds with TGFb SMAD3 inh; further: potency means the concentration at half of the fitted maximal effect; on the % scale 0 is the no-effect control and ±100 the full control effect; nearly all actives have a fitted effect of over 65% in size
HepG2 tox-2: HepG2 cytotoxicity, TGF-b inhibitor counterscreen; shares compounds with TGFb SMAD3 inh; HepG2 CAGA-GFP viability, ATP luminescence, 18 h; cells stimulated with TGF-beta, 500 pg/mL; Potency, µM (titrated, usually from 46.1 µM), for inactives: top-dose activity, negative = cytotoxicity, actives largely listed as inhibitors; 27% of 1,600 active; AID 720535; further: potency means the concentration at half of the fitted maximal effect; on the % scale 0 is the no-effect control and ±100 the full control effect; nearly all actives have a fitted effect of over 70% in size
TGFb CCL64 inh: orthogonal confirmation of TGF-b inhibitors in CCL64 cells; Potency, µM (doses to about 46.1 µM), for the others: at the top dose activity, negative = inhibition, actives largely listed as inhibitors; 41% of 1,600 active; shares compounds with TGFb SMAD3 inh; CCL64 CAGA-GFP reporter, TGF-b stimulated, GFP fluorescence, 18 h; further: potency means the concentration at half of the fitted maximal effect; nearly all actives have a fitted effect of over 65% in size
COP TGFb inh: validation of TGF-b inhibitors in HepG2 COP promoter reporter | shares compounds with TGFb SMAD3 inh | HepG2 COP-GFP TGF-b reporter, GFP fluorescence, 18 h; cells stimulated by added recombinant TGF-beta | Potency, µM (series often up to 46.1 µM), without a hit: top-dose activity, negative = inhibition, actives largely listed as inhibitors | 3% of 1,600 active | AID 720537; further: potency means the concentration at half of the fitted maximal effect; nearly all actives have a fitted effect of over 70% in size
SK-N-SH 3D tox: reduced viability of SK-N-SH 3D spheroids, orthogonal test | shares compounds with ATXN2 expr inh | SK-N-SH 3D spheroid viability, PI/Hoechst imaging, 72 h | Potency, µM (doses to about 30.7 µM), hits mostly inhibitors | 70% of 65 active
SJ-GBM2 3D tox: reduced viability of SJ-GBM2 3D spheroids, orthogonal test; shares compounds with ATXN2 expr inh; SJ-GBM2 3D spheroid viability, PI/Hoechst imaging, 72 h; Potency, µM (top dose mostly 30.7 µM), actives largely listed as inhibitors; 80% of 65 active
Daoy spheroid: reduced viability of Daoy 3D spheroids, orthogonal test; shares compounds with ATXN2 expr inh; Daoy 3D spheroid viability, PI/Hoechst imaging, 72 h; Potency, µM (series often up to 30.7 µM), usual class: inhibitors; 50% of 65 active; AID 1347137
TC32 3D casp: TC32 spheroid caspase-3/7 activation, orthogonal screen; Potency, µM (titrated, usually from 30.7 µM), actives largely listed as inhibitors; 30% of 65 active; TC32 3D spheroids, caspase-3/7 fluorescence imaging, 24 h; shares compounds with ATXN2 expr inh
TC32 spheroid: TC32 3D spheroid viability loss. Potency, µM (doses to about 30.7 µM), usual class: inhibitors. shares compounds with ATXN2 expr inh. 60% of 65 active. TC32 3D spheroid viability, PI/Hoechst imaging, 72 h
MG63 3D tox: MG-63 (6-TG R) 3D spheroid viability loss; shares compounds with ATXN2 expr inh; Potency, µM (highest dose often 30.7 µM), most hits filed as inhibitors; 50% of 65 active; MG-63 (6-TG R) 3D spheroid viability, PI/Hoechst imaging, 72 h; AID 1347140
RD 3D tox: reduced viability of RD 3D spheroids, orthogonal test; shares compounds with ATXN2 expr inh; RD rhabdomyosarcoma 3D spheroid viability, PI/Hoechst imaging, 72 h; Potency, µM (highest dose often 30.7 µM), hits mostly inhibitors; 50% of 65 active; AID 1347141
An asterisk follows results filed as active; i = inactive; ? = inconclusive; / = no result shown; ! = a repeat was not active. Rows were chosen to be rich in hits. Some 3.8% of all compounds tested hit in one or more screens of this group. The call rests on the fitted dose curve; in most records, active means well fitted curve in the direction sought with a large enough effect; inconclusive means small, poorly fitted or top-dose-only effect, or another doubt; inactive means no such curve, though single readings can be large; an effect the other way counts as inactive or inconclusive.

SMILES | A549 tox-1 | ATXN viability | ATXN2 expr inh | HepG2 tox-1 | Nrf2 inh | TGFb SMAD3 inh | TGFb confirm | HepG2 tox-2 | TGFb CCL64 inh | COP TGFb inh | others
CCOc1ccc(CN(CCc2ccc3c(c2)OCO3)Cc2cc(OC)ccc2O)cc1 | 3% | i | -4% | -47% | 9% | ? | / | / | / | /
COc1cccc(C2CCN(CC(=O)Nc3cc(Cl)ccc3OC)CC2O)c1 (configuration not stated) | -1% | i | 1% | -5% | -21% | 5% | / | / | / | /
O=C1NCN(c2ccccc2)C12CCN(C(c1cc3ccccc3o1)c1nnnn1Cc1ccccc1)CC2 (configuration not stated) | / | / | ? | 0% | / | 14µM* | 21µM* | -20% | 15µM* | 5%
CCc1ccc(NC(=O)c2ccc(F)c(S(=O)(=O)N3CCC4(CC3)OCCO4)c2)cc1 | -20% | / | / | -3% | / | ? | / | / | / | /
CCCC1=Nc2cc(C(=O)NCCc3ccc(OCC)cc3)ccc2Sc2ccccc21 | -6% | i | -16% | -12% | ? | -8% | / | / | / | /
COc1ccc(S(=O)(=O)N2c3ccc(F)cc3CCC2C)cc1 (configuration not stated) | -13% | ? | / | -28% | 15% | 6.3µM* | 4.1µM* | -7% | 5.8µM* | -16%
O=C1NCN(c2ccccc2)C12CCN(C(c1ccccc1)c1nnnn1Cc1ccccc1)CC2 (configuration not stated) | / | ? | ? | 4% | / | 11µM* | 18µM* | -12% | 12µM* | -1%
COC(=O)c1c(C)n(Cc2ccccc2)c2ccc(O)cc12 | -22% | i | 0% | -6% | 14% | 4% | / | / | / | /
CCN(CC)S(=O)(=O)c1ccc(NN=C(C#N)C#N)cc1 | ? | ? | -24% | -53% | 14% | ? | / | / | / | /
O=[N+]([O-])c1ccc(N(CCO)CCO)c2c1no[n+]2[O-] | / | / | / | -115% | / | 7.1µM* | 10µM* | 13µM* | 12µM* | ?
CN1CCN(c2ccc([N+](=O)[O-])c3no[n+]([O-])c23)CC1 | 23µM* | / | 2.4µM*! | 8.9µM* | ? | 3.2µM* | 4.1µM* | 5.2µM* | 3.3µM* | ?
O=C1NCN(c2ccccc2)C12CCN(C(CCc1ccccc1)c1nnnn1Cc1ccccc1)CC2 (configuration not stated) | / | ? | ? | -1% | / | 18µM* | 15µM* | ? | 12µM* | 76%
C[C@@H]1C[C@@H]([C@H](O)CC2CC(=O)NC(=O)C2)C(=O)[C@@H](C)C1 | ? | ? | 1.3µM* | -25% | 0.58µM* | 1µM* | / | / | / | / | FLuc enzyme inh=-11%;A549 tox-2=-29%;ARE-Fluc inh=5.8µM*;SK-N-SH 3D tox=?;SJ-GBM2 3D tox=1µM*;Daoy spheroid=?;TC32 3D casp=i;TC32 spheroid=?;MG63 3D tox=?;RD 3D tox=?
CN(C)C(=O)Oc1c(Cl)cc(Cl)c2ccccc12 | 19% | i | -15% | -8% | / | 31% | / | / | / | /

Screening results: PubChem BioAssay, National Center for Advancing Translational Sciences (NCATS)
